The source of these data is PubChem BioAssay (EPA / NIEHS).

Records with an inconclusive call do not appear. Activity calls are given as the source filed them. How the source made its calls, unless noted: active means hit-call score of the fitted dose curve at least 0.9, where 1 is the maximum; inactive means score below 0.9.

Test [1] has as its target human Retinoid X Receptor beta (RXRb), RXRB (gene 6257) (UniProt P28702). The experiment in a line: ATG_RXRb_TRANS: Attagene TRANS-FACTORIAL HepG2 Assay for human Retinoid X Receptor beta (RXRb) (AID 2283013; active means hit-call score of the fitted dose curve at least 0.9, where 1 is the maximum). The method in brief: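 After a 24 h incubation with test chemical, transfected HepG2 cells carrying NR-Gal4 fusions and GAL4-UAS reporter transcription units yield RNA whose reporter cDNA is FAM-labelled, HpaI-cut and sized by capillary electrophoresis; increases over DMSO are scored.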

Test [2] has as its target human Thyroid Receptor alpha (THRa1), THRA (gene 7067) (UniProt P10827). As to the kind of experiment: ATG_THRa1_TRANS: Attagene TRANS-FACTORIAL HepG2 Assay for human Thyroid Receptor alpha (THRa1) (AID 2283014; active means hit-call score of the fitted dose curve at least 0.9, where 1 is the maximum). The method, boiled down: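 HepG2 cells transiently transfected with chimeric NR-Gal4 and GAL4-UAS reporter units, dosed 24 h. Reporter mRNA quantified by RT-PCR, fluorescent labeling, HpaI digestion and capillary electrophoresis; gain-of-signal fit versus DMSO.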

Test [3] has as its target human Vitamin D Receptor (VDR), VDR (gene 7421) (UniProt P11473). As to the kind of experiment: ATG_VDR_TRANS: Attagene TRANS-FACTORIAL HepG2 Assay for human Vitamin D Receptor (VDR) (AID 2283022; active means hit-call score of the fitted dose curve at least 0.9, where 1 is the maximum). The method, boiled down:
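HepG2 cells were transiently transfected with GAL4-UAS reporter units and a chimeric VDR-Gal4 construct, then dosed for 24 hours. Reporter mRNA was quantified by RT-PCR, fluorescent labeling, HpaI digestion and capillary electrophoresis; gain of signal analysed vs DMSO.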

Read-out in test [4]: E-selectin (Homo sapiens) (UniProt P16581)
As to the kind of experiment: BSK_3C_Eselectin: BioMAP Diversity Plus: 3C Assay for Eselectin Biomarker Activity (AID 2283015).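 On outcome: cell surface E-selectin protein quantified by ELISA 24 h after dosing.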 The conditions noted are these: primary human endothelial cells (HUVEC); actives raise or lower the signal. The method in brief:
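Primary human umbilical vein endothelial cells (3C system), read 24 h after compound addition; E-selectin measured by ELISA. Bidirectional curve fitting against DMSO baseline; cytotoxicity by parallel SRB total-protein staining.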

Read-out in test [5]: Interleukin-1 alpha (IL1a), IL1A (gene 3552)
As to the kind of experiment: BSK_BE3C_IL1a: BioMAP Diversity Plus: BE3C Assay for Interleukin-1 alpha (IL1a) Biomarker Activity (AID 2283016). The conditions noted are these: primary human bronchial epithelial cells; actives raise or lower the signal. The method, boiled down: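 Measured in human lung primary bronchial epithelial cells: IL-1a by ELISA at 24 h after dosing, with bidirectional fitting against DMSO.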

Read-out in test [6]: Monocyte Chemoattractant Protein-1 (MCP1), CCL2 (gene 6347)
As to the kind of experiment: BSK_3C_MCP1: BioMAP Diversity Plus: 3C Assay for Monocyte Chemoattractant Protein-1 (MCP1) Biomarker Activity (AID 2283017). The conditions noted are these: primary human endothelial cells (HUVEC); actives raise or lower the signal. The method, boiled down:
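Human umbilical vein endothelial cells (3C system) exposed to chemicals for 24 h; MCP-1 quantified by ELISA against the DMSO baseline with bidirectional fitting, and parallel SRB staining used to assess cytotoxicity.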

Read-out in test [7]: Monocyte Chemoattractant Protein-1 (MCP1), CCL2 (gene 6347)
The experiment in a line: BSK_4H_MCP1: BioMAP Diversity Plus: 4H Assay for Monocyte Chemoattractant Protein-1 (MCP1) Biomarker Activity (AID 2283018). The conditions noted are these: primary human endothelial cells (HUVEC); actives raise or lower the signal. The method, boiled down: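 Primary human umbilical vein endothelium is exposed to chemical for 24 h before MCP-1 is assayed by ELISA. Concentration-response fitted bidirectionally relative to DMSO.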

Read-out in test [8]: Human Leukocyte Antigen - DR isotype (HLADR), HLA-DRA (gene 3122)
The experiment in a line: BSK_3C_HLADR: BioMAP Diversity Plus: 3C Assay for Human Leukocyte Antigen - DR isotype (HLADR) Biomarker Activity (AID 2283019).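 On outcome: ELISA of cell-surface HLA-DR on HUVEC 24 h after dosing.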 The conditions noted are these: primary human endothelial cells (HUVEC); actives raise or lower the signal. The method in brief:
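HUVEC monoculture, HLA-DR measured by ELISA 24 h after chemical dosing. Fitted bidirectionally against DMSO baseline; parallel SRB staining assessed cytotoxicity, with 3C proliferation read by SRB at 48 h.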

Read-out in test [9]: Interleukin-8 (IL8), CXCL8 (gene 3576)
The experiment in a line: BSK_3C_IL8: BioMAP Diversity Plus: 3C Assay for Interleukin-8 (IL8) Biomarker Activity (AID 2283020). The conditions noted are these: primary human endothelial cells (HUVEC); actives raise or lower the signal. The method in brief:
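Using DMSO-treated wells as the baseline, bidirectional curve fitting was applied to ELISA-measured IL-8 from human umbilical vein endothelial cultures sampled 24 h after compound addition.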

Read-out in test [10]: Monokine induced gamma interferon (MIG), CXCL9 (gene 4283)
As to the kind of experiment: BSK_3C_MIG: BioMAP Diversity Plus: 3C Assay for Monokine induced gamma interferon (MIG) Biomarker Activity (AID 2283021).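 On AC50: MIG protein level measured by immunoassay in the treated endothelial cultures.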 The conditions noted are these: primary human endothelial cells (HUVEC); actives raise or lower the signal. The method, boiled down: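 ELISA-measured MIG in dosed HUVEC 3C cultures at 24 h, analysed by bidirectional fitting with DMSO defining baseline activity.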

The nature of test [11]: BSK_3C_SRB: Viability Assessment in the BioMAP Diversity Plus: 3C Assay (AID 2283023).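 Further: fitted both ways against DMSO so a hit may be signal rise or drop.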 The conditions noted are these: primary human endothelial cells (HUVEC). The method, boiled down: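 Human umbilical vein endothelial cells in the 3C system, treated 24 h. Total protein measured by 0.1% sulforhodamine B staining after 10% TCA fixation, read at 560 nm; bidirectional fit versus DMSO.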

Read-out in test [12]: Matrix Metallopeptidase 1 (MMP1), MMP1 (gene 4312)
The experiment in a line: BSK_BE3C_MMP1: BioMAP Diversity Plus: BE3C Assay for Matrix Metallopeptidase 1 (MMP1) Biomarker Activity (AID 2283024). The conditions noted are these: primary human bronchial epithelial cells; actives raise or lower the signal. The method, boiled down:
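In this multiplexed primary-cell system, human bronchial epithelium received chemicals for 24 h before an ELISA for MMP1. Values reflect bidirectional fits normalised to the DMSO baseline.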

The nature of test [13]: BSK_3C_Vis: BioMAP Diversity Plus: 3C Assay for Morphology Visualization (AID 2283025).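 Further: fitted both ways so gain or loss versus DMSO counts.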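 On AC50: light microscopy image of cell morphology used as background control.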 The conditions noted are these: primary human endothelial cells (HUVEC). The method, boiled down:
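Light-microscopy morphology readout, 24 h exposure, human primary umbilical vein endothelium; analysed relative to DMSO with bidirectional fitting.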

Read-out in test [14]: Pselectin, SELP (gene 6403)
As to the kind of experiment: BSK_4H_Pselectin: BioMAP Diversity Plus: 4H Assay for Pselectin Biomarker Activity (AID 2283026). The conditions noted are these: primary human endothelial cells (HUVEC); actives raise or lower the signal. The method, boiled down: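 Bidirectional fits against DMSO gave the endpoint. Cells: primary human umbilical vein endothelium, chemical-treated for 24 h before ELISA detection of P-selectin.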

A short description of test [15]: BSK_BE3C_SRB: Viability Assessment in the BioMAP Diversity Plus: BE3C Assay (AID 2283028). The conditions noted are these: primary human bronchial epithelial cells. The method, boiled down: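 Human bronchial epithelial primary cells in confluent culture, 24 h after chemical dosing; total protein by 0.1% SRB staining after 10% TCA fixation, read at 560 nm. Bidirectional fitting versus DMSO baseline.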

Read-out in test [16]: Thrombomodulin, THBD (gene 7056)
As to the kind of experiment: BSK_3C_Thrombomodulin: BioMAP Diversity Plus: 3C Assay for Thrombomodulin Biomarker Activity (AID 2283029). The conditions noted are these: primary human endothelial cells (HUVEC); actives raise or lower the signal. The method, boiled down: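 In a multiplexed primary-cell system, human umbilical vein endothelium received chemical and was assayed 24 h later for thrombomodulin by ELISA. Parallel cultures were SRB-stained (0.1% SRB after 10% TCA fixation, read at 560 nm) to flag cytotoxicity.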

Read-out in test [17]: Urokinase-type plasminogen activator receptor (uPAR), PLAUR (gene 5329)
The experiment in a line: BSK_4H_uPAR: BioMAP Diversity Plus: 4H Assay for Urokinase-type plasminogen activator receptor (uPAR) Biomarker Activity (AID 2283030). The conditions noted are these: primary human endothelial cells (HUVEC); actives raise or lower the signal. The method, boiled down: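 Human umbilical vein endothelial cells in the 4H system, 24 h after chemical dosing. Cell-surface uPAR measured by ELISA, fitted in both directions versus DMSO; cytotoxicity checked by SRB total protein in parallel cultures.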

Read-out in test [18]: Vascular endothelial growth factor receptor 2 (Homo sapiens) (UniProt P35968)
The experiment in a line: BSK_4H_VEGFRII: BioMAP Diversity Plus: 4H Assay for Vascular endothelial growth factor receptor 2 (VEGFR2) Biomarker Activity (AID 2283031). The conditions noted are these: primary human endothelial cells (HUVEC); actives raise or lower the signal. The method in brief: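 Primary human umbilical vein endothelial cells (4H system), 24 h exposure; cell-surface VEGFR2 measured by ELISA. Bidirectional fitting versus DMSO; cytotoxicity checked in parallel by SRB total-protein staining.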

Read-out in test [19]: Human Leukocyte Antigen - DR isotype (HLADR), HLA-DRA (gene 3122)
As to the kind of experiment: BSK_BE3C_HLADR: BioMAP Diversity Plus: BE3C Assay for Human Leukocyte Antigen - DR isotype (HLADR) Biomarker Activity (AID 2283032). The conditions noted are these: primary human bronchial epithelial cells; actives raise or lower the signal. The method in brief:
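BioMAP BE3C format: human bronchial epithelium, 24 h compound treatment, ELISA detection of HLA-DR, with bidirectional analysis relative to DMSO.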

The nature of test [20]: BSK_4H_SRB: Viability Assessment in the BioMAP Diversity Plus: 4H Assay (AID 2283027).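 Further: cells exposed to compound for 24 h before staining; curves fitted both ways versus DMSO so AC50 may be loss or gain.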 The conditions noted are these: primary human endothelial cells (HUVEC). The method in brief:
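Cytotoxicity readout: sulforhodamine B (0.1%) staining of total protein after 10% TCA fixation, measured at 560 nm in human umbilical vein endothelium at 24 h. DMSO set the baseline; fitting was bidirectional.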

Chain of human Retinoid X Receptor beta (RXRb), RXRB (gene 6257) (P28702 whole entry, looked up, the tested form may be a part): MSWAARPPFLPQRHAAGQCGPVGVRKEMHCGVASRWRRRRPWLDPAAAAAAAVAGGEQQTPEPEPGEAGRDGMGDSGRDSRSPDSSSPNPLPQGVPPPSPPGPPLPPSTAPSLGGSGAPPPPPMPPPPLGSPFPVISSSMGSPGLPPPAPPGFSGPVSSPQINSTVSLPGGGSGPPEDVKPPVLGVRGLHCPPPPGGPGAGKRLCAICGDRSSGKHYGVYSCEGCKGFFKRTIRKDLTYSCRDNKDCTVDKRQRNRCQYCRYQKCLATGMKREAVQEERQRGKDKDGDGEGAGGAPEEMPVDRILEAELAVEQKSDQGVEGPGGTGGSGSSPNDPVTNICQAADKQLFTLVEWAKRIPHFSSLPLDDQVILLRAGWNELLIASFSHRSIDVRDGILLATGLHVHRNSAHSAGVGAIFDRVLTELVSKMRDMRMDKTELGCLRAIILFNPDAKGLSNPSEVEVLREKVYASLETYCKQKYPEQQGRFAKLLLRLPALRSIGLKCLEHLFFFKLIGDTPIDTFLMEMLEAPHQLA
Chain of human Vitamin D Receptor (VDR), VDR (gene 7421) (P11473 whole entry, looked up, the tested form may be a part): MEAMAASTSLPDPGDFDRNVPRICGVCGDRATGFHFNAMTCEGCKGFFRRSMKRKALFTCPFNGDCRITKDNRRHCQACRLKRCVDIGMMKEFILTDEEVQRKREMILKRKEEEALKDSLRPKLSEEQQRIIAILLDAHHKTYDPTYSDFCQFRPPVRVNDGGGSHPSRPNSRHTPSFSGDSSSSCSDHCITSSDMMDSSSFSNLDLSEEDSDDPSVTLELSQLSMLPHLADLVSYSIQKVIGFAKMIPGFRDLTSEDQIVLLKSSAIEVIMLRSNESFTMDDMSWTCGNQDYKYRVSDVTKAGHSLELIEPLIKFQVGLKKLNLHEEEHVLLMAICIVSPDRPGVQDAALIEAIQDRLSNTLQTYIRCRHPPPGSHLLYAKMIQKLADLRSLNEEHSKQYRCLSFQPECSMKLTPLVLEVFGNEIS
Chain of E-selectin (Homo sapiens) (P16581 whole entry, looked up): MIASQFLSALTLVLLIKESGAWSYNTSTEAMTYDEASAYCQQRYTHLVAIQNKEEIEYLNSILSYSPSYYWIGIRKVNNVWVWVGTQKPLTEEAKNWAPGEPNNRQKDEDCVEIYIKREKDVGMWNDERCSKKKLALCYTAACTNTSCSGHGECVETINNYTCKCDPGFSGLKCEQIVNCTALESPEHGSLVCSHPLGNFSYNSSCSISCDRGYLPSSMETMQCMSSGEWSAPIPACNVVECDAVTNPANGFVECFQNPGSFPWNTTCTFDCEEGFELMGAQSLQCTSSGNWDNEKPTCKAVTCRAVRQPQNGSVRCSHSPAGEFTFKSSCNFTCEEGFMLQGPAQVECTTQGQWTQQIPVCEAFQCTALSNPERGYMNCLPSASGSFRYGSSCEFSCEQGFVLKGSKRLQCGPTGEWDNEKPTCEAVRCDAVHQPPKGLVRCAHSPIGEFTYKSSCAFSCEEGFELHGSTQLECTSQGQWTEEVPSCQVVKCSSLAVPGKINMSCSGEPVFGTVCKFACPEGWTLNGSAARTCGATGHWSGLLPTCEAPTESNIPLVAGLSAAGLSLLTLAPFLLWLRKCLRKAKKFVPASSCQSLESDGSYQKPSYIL
Chain of human Thyroid Receptor alpha (THRa1), THRA (gene 7067) (P10827 whole entry, looked up, the tested form may be a part): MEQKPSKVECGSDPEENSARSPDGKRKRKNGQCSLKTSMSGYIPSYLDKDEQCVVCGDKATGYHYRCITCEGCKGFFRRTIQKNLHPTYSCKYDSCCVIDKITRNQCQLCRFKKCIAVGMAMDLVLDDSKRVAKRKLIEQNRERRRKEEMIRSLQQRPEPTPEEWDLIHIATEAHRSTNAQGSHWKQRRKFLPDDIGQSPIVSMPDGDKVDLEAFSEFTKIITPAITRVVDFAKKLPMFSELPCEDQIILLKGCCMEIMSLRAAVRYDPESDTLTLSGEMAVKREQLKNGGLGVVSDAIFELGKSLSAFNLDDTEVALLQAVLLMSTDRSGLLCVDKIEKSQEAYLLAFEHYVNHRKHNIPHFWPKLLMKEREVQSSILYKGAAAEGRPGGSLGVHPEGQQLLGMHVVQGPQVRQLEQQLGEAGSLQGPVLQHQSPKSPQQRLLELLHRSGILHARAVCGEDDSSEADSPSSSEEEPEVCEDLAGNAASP

Turning to `CCCCCCOC(=O)c1ccc(O)cc1`, the AC50 in test [1] was 33.4 µM (active). For the same compound, the outcome in test [2] and in [3] was inactive.

With `CC1COCc2cc3c(cc21)C(C)(C)C(C)C3(C)C` (configuration not stated), the AC50 is 8.91 µM (active) in test [1] and 128 µM (active) in test [3]. Further, in test [2], the result was inactive.

As for `O=C(Nc1ccc(Cl)c(Cl)c1)c1cc(Cl)cc(Cl)c1O`, the call in [1] and in test [3] was inactive. In test [2], the AC50 is 1.35 µM (active).

Take `COc1cccc(O)c1`: the compound was called inactive in test [1], in [2], in [4], in test [5], in test [6] and in test [7]. Besides, the result in [8], in test [9], in [10], in test [11], in [13] and in test [14] was inactive. In addition, the result in [15], in test [16], in [17], in [18] and in [19] was inactive. In test [12], the AC50 is 0.193 µM (active).

For `CCC1CO1` (configuration not stated), the outcome in test [1], in test [2] and in test [3] was inactive.

For the compound `C=Cc1ccc(O)c(OC)c1`, the compound was classed as inactive in [1], in test [2] and in test [3].

As for `CCCCCCCCCCCCCCCCCC[N+](C)(C)Cc1ccccc1`, the call in [1], in test [3], in test [15], in [16] and in test [18] was inactive. Besides, the AC50 in [2] is 50 µM (active); in [4], 2.68 µM (active); in [5] it was 3.96 µM (active); in test [6], 0.716 µM (active); in test [7], 0.929 µM (active); in test [8], 0.515 µM (active). The AC50 in test [9] is 4.38 µM (active); in test [10], 5.26 µM (active); in [11], 0.299 µM (active); in [12], 10 µM (active); in [13], 0.425 µM (active); in test [14] it was 0.975 µM (active). The AC50 in test [17] is 0.59 µM (active); in test [19], 2.05 µM (active).

For the compound `O=c1cc(-c2ccccc2)oc2ccc3ccccc3c12`, the result in test [1], in test [2] and in [3] was inactive.

On to `COc1cc([N+](=O)[O-])ccc1N`, for which the outcome in test [1], in [2] and in test [3] was inactive.

`CS(=O)(=O)c1ccc([C@@H](CC2CCCC2)C(=O)Nc2cnccn2)cc1Cl`: the compound was called inactive in [1], in [2], in [4], in test [5], in test [6] and in test [7]. Besides, the result in test [8], in test [9], in [10], in [13], in test [14] and in [15] was inactive. Also, the outcome in test [16], in test [18] and in test [19] was inactive. The AC50 is 30.3 µM (active) in test [11], 9.05 µM (active) in test [12], 19.2 µM (active) in test [20] and 22.7 µM (active) in test [17].

`CNNCc1ccc(C(=O)NC(C)C)cc1`: the compound was called inactive in [1], in [2] and in test [3].

Turning to `C=CC(=O)OCCC(F)(F)C(F)(F)C(F)(F)C(F)(F)C(F)(F)C(F)(F)C(F)(F)C(F)(F)F`, the call in test [1], in test [2], in test [4], in test [5], in [6] and in [7] was inactive. Moreover, the result in [8], in test [9], in [10], in [11], in test [12] and in [14] was inactive. The outcome in test [15], in test [16], in test [17], in test [18] and in test [19] was inactive.

For orientation: AC50 means the midpoint of the concentration-response curve, whichever way the signal moves.
